Among the data in PubChem BioAssay (NCATS) are Potency values, retold here.

Records with an inconclusive call do not appear. Calls of active or inactive are those of the source. Calls follow the shape of the dose curve; as a rule, active = well fitted curve in the direction sought with a large enough effect; inconclusive = small, poorly fitted or top-dose-only effect, or another doubt; inactive = no such curve, though single readings can be large; an effect the other way counts as inactive or inconclusive.

Experiment [1] can be described thus: qHTS of pediatric cancer cell lines to identify multiple opportunities for drug repurposing: Primary screen for NB-EBc1 cells (AID 1347095). Also: potency is read from the fitted curve at half-maximal effect. Put shortly:
(§1)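 Readout: CellTiter-Glo luminescence, 48 h treatment. Controls DMSO (neutral) and bortezomib 2.3 µM final (positive). Potency and efficacy taken from primary-screen concentration-response curves.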

A short description of experiment [2]: qHTS of pediatric cancer cell lines to identify multiple opportunities for drug repurposing: Primary screen for U-2 OS cells (AID 1347096). Also: nearly all actives have a fitted effect of over 50% in size. Also: potency is read from the fitted curve at half-maximal effect. In outline:
(§2)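 Cells (500-1,000/well) in growth media were settled 5 h at 37 degrees C, then given compounds for 48 h. Viability was read as CellTiter-Glo luminescence. Primary runs used MIPE at 11 points (0.78 nM-46 µM) and NPC at 8 points (0.59 nM-46 µM); follow-ups used 11 points.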
(qHTS replaces the single test concentration by a dilution series.)

Experiment [3] can be described thus: qHTS of pediatric cancer cell lines to identify multiple opportunities for drug repurposing: Primary screen for Saos-2 cells (AID 1347097). Also: nearly all actives have a fitted effect of over 40% in size. Also: potency is read from the fitted curve at half-maximal effect. In outline:
as §1

The nature of experiment [4]: qHTS of pediatric cancer cell lines to identify multiple opportunities for drug repurposing: Primary screen for LAN-5 cells (AID 1347100). Also: potency is read from the fitted curve at half-maximal effect. In outline:
as §2

Experiment [5] can be described thus: qHTS of pediatric cancer cell lines to identify multiple opportunities for drug repurposing: Primary screen for BT-12 cells (AID 1347101). Also: nearly all actives have a fitted effect of over 25% in size. Also: potency is read from the fitted curve at half-maximal effect. Put shortly:
(§3)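 Cells (500-1,000/well) rested 5 h, then received compounds for 48 h; metabolically active cells were measured by CellTiter-Glo luminescence. Final concentrations spanned up to 46 µM (MIPE, 11-point) or 0.59 nM-46 µM (NPC, 8-point) in primary screens, 11-point in follow-ups.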

The nature of experiment [6]: qHTS of pediatric cancer cell lines to identify multiple opportunities for drug repurposing: Primary screen for Rh18 cells (AID 1347102). Also: nearly all actives have a fitted effect of over 65% in size. Also: potency is read from the fitted curve at half-maximal effect. In outline: as §2
Experiment [7] can be described thus: qHTS of pediatric cancer cell lines to identify multiple opportunities for drug repurposing: Primary screen for OHS-50 cells (AID 1347103). Also: nearly all actives have a fitted effect of over 40% in size. Also: potency is read from the fitted curve at half-maximal effect. Put shortly:
as §3

Experiment [8] in a line: qHTS of pediatric cancer cell lines to identify multiple opportunities for drug repurposing: Primary screen for RD cells (AID 1347104). Also: nearly all actives have a fitted effect of over 55% in size. Also: potency is read from the fitted curve at half-maximal effect. Put shortly: as §1
A short description of experiment [9]: qHTS of pediatric cancer cell lines to identify multiple opportunities for drug repurposing: Primary screen for MG 63 (6-TG R) cells (AID 1347105). Also: nearly all actives have a fitted effect of over 50% in size. Also: potency is read from the fitted curve at half-maximal effect. In outline:
as §1

Experiment [10] is described as follows: qHTS of pediatric cancer cell lines to identify multiple opportunities for drug repurposing: Primary screen for control Hh wild type fibroblast cells (AID 1347106). Also: nearly all actives have a fitted effect of over 55% in size. Also: potency is read from the fitted curve at half-maximal effect. Put shortly:
as §2

The nature of experiment [11]: qHTS of pediatric cancer cell lines to identify multiple opportunities for drug repurposing: Primary screen for Rh30 cells (AID 1347107). Also: nearly all actives have a fitted effect of over 75% in size. Also: potency is read from the fitted curve at half-maximal effect. Put shortly: as §2
The nature of experiment [12]: qHTS of pediatric cancer cell lines to identify multiple opportunities for drug repurposing: Primary screen for Rh41 cells (AID 1347108). Also: nearly all actives have a fitted effect of over 70% in size. Also: potency is read from the fitted curve at half-maximal effect. In outline:
as §1

A short description of experiment [13]: qHTS of pediatric cancer cell lines to identify multiple opportunities for drug repurposing: Primary screen for NB1643 cells (AID 1347099). Also: nearly all actives have a fitted effect of over 50% in size. Also: potency is read from the fitted curve at half-maximal effect. Put shortly:
as §1

A short description of experiment [14]: qHTS of pediatric cancer cell lines to identify multiple opportunities for drug repurposing: Primary screen for SK-N-SH cells (AID 1347098). Also: nearly all actives have a fitted effect of over 65% in size. Also: potency is read from the fitted curve at half-maximal effect. In outline: as §3
Experiment [15] is described as follows: qHTS of pediatric cancer cell lines to identify multiple opportunities for drug repurposing: Confirmatory screen for A673 cells (AID 1347110).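 Also: cells exposed to compound for 48 h before the viability read; nearly all actives have a fitted effect of over 65% in size.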 Also: potency is read from the fitted curve at half-maximal effect. In outline: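 qHTS titration format: primary MIPE 0.78 nM-46 µM (11 pts), NPC 0.59 nM-46 µM; confirmation 11 pts. 48 h, CTG luminescence.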
Experiment [16] is described as follows: qHTS of pediatric cancer cell lines to identify multiple opportunities for drug repurposing: Confirmatory screen for SK-N-MC cells (AID 1347111).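 Also: cells exposed to compound for 48 h before the readout; nearly all actives have a fitted effect of over 70% in size.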 Also: potency is read from the fitted curve at half-maximal effect. Put shortly:
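Metabolically active cells were quantified by ATP-dependent luminescence (CellTiter-Glo, 15 min at room temperature) following 48 h treatment. Cells had been plated at 500-1,000 per well and settled for 5 h beforehand.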

Experiment [17] in a line: qHTS of pediatric cancer cell lines to identify multiple opportunities for drug repurposing: Confirmatory screen for BT-12 cells (AID 1347112). Also: nearly all actives have a fitted effect of over 55% in size. Put shortly: as §2
A short description of experiment [18]: qHTS of pediatric cancer cell lines to identify multiple opportunities for drug repurposing: Confirmatory screen for LAN-5 cells (AID 1347113). Also: nearly all actives have a fitted effect of over 65% in size. Also: potency is read from the fitted curve at half-maximal effect. In outline:
as §2

The nature of experiment [19]: qHTS of pediatric cancer cell lines to identify multiple opportunities for drug repurposing: Confirmatory screen for NB1643 cells (AID 1347109). Also: nearly all actives have a fitted effect of over 45% in size. Also: potency is read from the fitted curve at half-maximal effect. In outline:
as §2

As for `C[C@H](CCC(=O)O)[C@H]1CCC2C3C[C@H](O)[C@@H]4C[C@H](O)CC[C@]4(C)C3CC[C@@]21C` (some centres not stated), the Potency entry in experiment [1], in experiment [2], in experiment [3], in [4], in experiment [5] and in [6] was “inactive” each time. In addition, the Potency result in experiment [7], in experiment [8], in experiment [9], in experiment [10], in experiment [11] and in experiment [12] was “inactive” throughout.

Take `C#C[C@]1(O)CC[C@@H]2[C@@H]3CCC4=CC(=O)CC[C@@H]4[C@H]3CC[C@@]21CC`: the Potency entry in [1], in [2], in experiment [3], in experiment [13], in [4] and in [5] was “inactive” in each case. Moreover, the Potency entry in [6], in experiment [9] and in experiment [10] was “inactive” in each case.

Turning to `CC(C(C)N1CC(=O)NC(=O)C1)N1CC(=O)NC(=O)C1` (configuration not stated), the values for the Potency in experiment [1] and in experiment [16] were 0.264 µM (active) and 2.93 µM (active), respectively. Also, the Potency result in experiment [2], in experiment [14], in [5], in [6], in experiment [8] and in experiment [9] was “inactive” each time. Further, the Potency entry in experiment [10], in experiment [11], in experiment [12], in experiment [15], in experiment [17] and in experiment [18] was “inactive” each time.

Take `O=C1NC(=O)C(=Cc2ccc3nccc(-c4ccncc4)c3c2)S1`: the Potency in experiment [1] is 0.118 µM (active); in experiment [2] it was 1.87 µM (active); in experiment [3] it was 0.372 µM (active); in experiment [14] it was 1.36 µM (active); in [13] it was 1.32 µM (active); in [5], 0.385 µM (active). Also, the Potency in experiment [6] was 0.469 µM (active); in experiment [7], 0.0385 µM (active); in experiment [9], 0.0743 µM (active); in experiment [11], 1.48 µM (active); in experiment [12], 0.59 µM (active); in experiment [19], 6.57 µM (active). Moreover, in experiment [15], the Potency is 4.65 µM (active).

Take `N#Cc1c(C2CCNCC2)cc(-c2c(O)cccc2OCC2CC2)nc1N`: the Potency was 18.7 µM (active) in [1]; 21.5 µM (active) in experiment [14]; 15.3 µM (active) in [7]; 16.6 µM (active) in [8]; 14.8 µM (active) in experiment [12]. In addition, the Potency result in [2], in experiment [10], in [16] and in [17] was “inactive” throughout.

As for `CC(C)Oc1ccc(C(=O)N[C@H](CNC(=O)CN(C)C)Cc2ccc(-c3cn4cccc([C@H](C)O)c4n3)cc2)cc1Cl`, the Potency in experiment [1] was 0.372 µM (active); in [3], 0.332 µM (active); in experiment [5], 1.93 µM (active); in experiment [7] it was 2.43 µM (active); in experiment [12], 1.18 µM (active). The Potency result in experiment [2] and in experiment [10] was “inactive” in each case.

For the compound `O=C(NCc1ccccc1)[C@H](Cc1ccccc1)NC(=O)[C@@H]1O[C@@H]1C(=O)NCCc1ccc(O)cc1`, the Potency result in experiment [1], in [2], in experiment [4], in experiment [5], in experiment [9] and in experiment [10] was “inactive” throughout. Besides, the Potency entry in [11], in experiment [12] and in experiment [17] was “inactive” throughout. Further, the Potency is 23.5 µM (active) in [3], 21.5 µM (active) in experiment [14] and 10.4 µM (active) in experiment [15].

With `Nc1nc2c(c(=O)[nH]1)N(C=O)[C@H](CNc1ccc(C(=O)N[C@@H](CCC(=O)O)C(=O)O)cc1)CN2`, the Potency entry in experiment [1], in experiment [2], in [3], in [14], in [6] and in experiment [9] was “inactive” throughout. Also, the Potency entry in experiment [10], in experiment [11], in experiment [12], in experiment [19], in [17] and in [18] was “inactive” in each case. Also, the Potency is 10.5 µM (active) in experiment [4] and 10.4 µM (active) in [16].

For `CC(=O)N1CCN(c2ccc(OCc3nn(C)c(C)c3-c3cccc4c(CCCOc5cccc6ccccc56)c(C(=O)O)n(Cc5cccnc5)c34)cc2)CC1`, the Potency in [1] was 0.418 µM (active); in experiment [2], 3.72 µM (active); in experiment [3] it was 3.72 µM (active); in experiment [13] it was 0.209 µM (active); in experiment [4], 0.148 µM (active); in experiment [5], 2.43 µM (active). Besides, the Potency was 0.59 µM (active) in experiment [6]; 14.8 µM (active) in [9]; 0.526 µM (active) in [10]; 4.69 µM (active) in experiment [11]; 0.743 µM (active) in experiment [12]; 20.8 µM (active) in [16]. In addition, the Potency entry in [19] and in experiment [17] was “inactive” each time.

On to `CC(C)OC(=O)[C@H](C)N[P@](=O)(OC[C@H]1O[C@@H](n2ccc(=O)[nH]c2=O)[C@](C)(F)[C@H]1O)Oc1ccccc1`, for which the Potency entry in [1], in [2], in [14], in [13], in [4] and in experiment [5] was “inactive” throughout. The Potency result in experiment [6], in [7], in experiment [8], in [9], in experiment [10] and in experiment [11] was “inactive” each time. In addition, in experiment [12], the Potency result is “inactive”.

Consider `C[C@H]1[C@@H](OC(=O)CCC(=O)O)O[C@@H]2O[C@@]3(C)CC[C@@H]4[C@H](C)CC[C@@H]1[C@@]24OO3`, for which the Potency is 1.66 µM (active) in experiment [1]; 13.6 µM (active) in [14]; 4.18 µM (active) in experiment [13]; 1.22 µM (active) in [5]; 14.8 µM (active) in [6]; 1.66 µM (active) in experiment [8]. The Potency in experiment [9] is 18.7 µM (active); in [12] it was 2.35 µM (active); in [19], 14.7 µM (active); in experiment [15], 2.33 µM (active); in experiment [16], 3.29 µM (active); in experiment [18], 16.5 µM (active). Besides, the Potency result in [2], in experiment [3] and in experiment [10] was “inactive” in each case.

On to `CCOC(=O)C1=C(C)NC(=S)NC1c1cccc(O)c1` (configuration not stated), for which the Potency is 0.264 µM (active) in [1]; 0.187 µM (active) in experiment [4]; 0.137 µM (active) in experiment [5]; 0.0968 µM (active) in experiment [7]; 11.7 µM (active) in experiment [15]; 5.22 µM (active) in experiment [16]. The Potency entry in experiment [2], in experiment [13], in [6], in experiment [10], in [11] and in experiment [17] was “inactive” throughout. For the same compound, the Potency entry in experiment [18] is “inactive”.

Regarding `Cc1nc(NC(=O)N2CCC[C@@H]2C(N)=O)sc1-c1ccnc(C(C)(C)C(F)(F)F)c1`, the Potency in experiment [1] was 1.48 µM (active); in [13], 9.35 µM (active); in experiment [4] it was 5.9 µM (active); in experiment [6], 3.72 µM (active); in experiment [7], 0.485 µM (active); in [8], 0.372 µM (active). Moreover, the Potency in [9] is 1.18 µM (active); in experiment [12] it was 4.18 µM (active); in [15] it was 16.5 µM (active); in experiment [16], 5.22 µM (active); in [18], 2.93 µM (active). Also, in [2], the Potency entry was “inactive”.
